{"source": "ChEMBL document CHEMBL1157539", "about": "“Thousands of chemical starting points for antimalarial lead identification” (Nature, 2010)", "assay_type_in_all_cases": "functional", "key": {"Plasmodium falciparum [1]": {"test_system": "Plasmodium falciparum", "test": "GSK_TCMDC: Inhibition of Plasmodium falciparum 3D7 in whole red blood cells, using parasite LDH activity as an index of growth. Test compounds present at 2uM"}, "Plasmodium falciparum [2]": {"test_system": "Plasmodium falciparum", "test": "GSK_TCMDC: Inhibition of Plasmodium falciparum Dd2 in whole red blood cells, using parasite LDH activity as an index of growth. Test compounds present at 2uM"}, "HepG2": {"test_system": "HepG2", "test": "GSK_TCMDC: Percent inhibition of human HepG2 cell line. Test compounds present at 10uM."}}, "note": "Where “and” joins values, the source holds several entries; their conditions need not be identical. Identical values can stand only once."}
{"smiles": "Cc1nc(C)c(-c2ccc(Br)cc2)c(O)c1Br", "values": [{"measurement": "Inhibition", "setting": "Plasmodium falciparum [1]", "value": 98, "unit": "%"}, {"measurement": "Inhibition", "setting": "Plasmodium falciparum [2]", "value": 95, "unit": "%"}, {"measurement": "Inhibition", "setting": "HepG2", "value": 9, "unit": "%"}]}
{"smiles": "CCCC(C)Nc1nc(C)cc(N[C@@H](CC(C)C)C(=O)NCc2cccc(F)c2)n1.O=C(O)C(F)(F)F", "note": "(stereo not given in full)", "values": [{"measurement": "Inhibition", "setting": "Plasmodium falciparum [1]", "value": 96, "unit": "%"}, {"measurement": "Inhibition", "setting": "Plasmodium falciparum [2]", "value": 63, "unit": "%"}, {"measurement": "Inhibition", "setting": "HepG2", "value": 1, "unit": "%"}]}
{"smiles": "N=C(N)NC(=O)Nc1cc(Cl)c(Cl)c(C(F)(F)F)c1", "values": [{"measurement": "Inhibition", "setting": "Plasmodium falciparum [1]", "value": 100, "unit": "%"}, {"measurement": "Inhibition", "setting": "Plasmodium falciparum [2]", "value": 99, "unit": "%"}, {"measurement": "Inhibition", "setting": "HepG2", "value": 6, "unit": "%"}]}
{"smiles": "Cl.N#Cc1ccc2c(c1)CN(CC[C@H]1CC[C@H](NC(=O)/C=C/c3c[nH]c4ccccc34)CC1)CC2", "values": [{"measurement": "Inhibition", "setting": "Plasmodium falciparum [1]", "value": "92% and 97%"}, {"measurement": "Inhibition", "setting": "Plasmodium falciparum [2]", "value": "24% and 27%"}, {"measurement": "Inhibition", "setting": "HepG2", "value": "20% and 10%"}]}
{"smiles": "N#Cc1cccc(-c2cnc(N)c(-c3nc4cc(S(N)(=O)=O)ccc4[nH]3)c2)c1", "values": [{"measurement": "Inhibition", "setting": "Plasmodium falciparum [1]", "value": 100, "unit": "%"}, {"measurement": "Inhibition", "setting": "Plasmodium falciparum [2]", "value": 99, "unit": "%"}, {"measurement": "Inhibition", "setting": "HepG2", "value": 16, "unit": "%"}]}
{"smiles": "Cn1cnnc1Sc1ccc(CN2CCOc3ccc(C4=CCCCC4)cc3C2)o1", "values": [{"measurement": "Inhibition", "setting": "Plasmodium falciparum [1]", "value": 98, "unit": "%"}, {"measurement": "Inhibition", "setting": "Plasmodium falciparum [2]", "value": 97, "unit": "%"}, {"measurement": "Inhibition", "setting": "HepG2", "value": 1, "unit": "%"}]}
{"smiles": "O=C(NCC1Cc2cc(Oc3ccccc3)ccc2O1)c1ccc([N+](=O)[O-])o1", "note": "(stereo not given)", "values": [{"measurement": "Inhibition", "setting": "Plasmodium falciparum [1]", "value": 88, "unit": "%"}, {"measurement": "Inhibition", "setting": "Plasmodium falciparum [2]", "value": 81, "unit": "%"}, {"measurement": "Inhibition", "setting": "HepG2", "value": 83, "unit": "%"}]}
{"smiles": "C=CCN1C(=O)CN(S(=O)(=O)c2ccc(-n3nc(C)cc3C)cc2)C1=S", "values": [{"measurement": "Inhibition", "setting": "Plasmodium falciparum [1]", "value": 93, "unit": "%"}, {"measurement": "Inhibition", "setting": "Plasmodium falciparum [2]", "value": 0, "unit": "%"}, {"measurement": "Inhibition", "setting": "HepG2", "value": 5, "unit": "%"}]}
{"smiles": "CC(C)C[C@@H](C(=O)N[C@@H](CCCCNC(=O)OCc1ccccc1)C(=O)Nc1nccs1)[C@H](C)N(O)C=O", "values": [{"measurement": "Inhibition", "setting": "Plasmodium falciparum [1]", "value": 99, "unit": "%"}, {"measurement": "Inhibition", "setting": "Plasmodium falciparum [2]", "value": 98, "unit": "%"}, {"measurement": "Inhibition", "setting": "HepG2", "value": 0, "unit": "%"}]}
{"smiles": "CNCCNCc1ccc(-c2ccc(-c3nc4cc(F)ccc4[nH]3)cc2)cc1.O=C(O)C(F)(F)F", "values": [{"measurement": "Inhibition", "setting": "Plasmodium falciparum [1]", "value": 98, "unit": "%"}, {"measurement": "Inhibition", "setting": "Plasmodium falciparum [2]", "value": 97, "unit": "%"}, {"measurement": "Inhibition", "setting": "HepG2", "value": 30, "unit": "%"}]}
